High-throughput results (PubChem)
Only some compounds are listed: those with a hit (about 6.9% of all), similar ones and a draw of the others.
MCF10A rerep – induces DNA re-replication in MCF 10a normal breast cells | hit rate 2.9% among 350,000 | MCF 10A DNA re-replication, Hoechst nuclear intensity, 48 h | Potency, µM (highest dose often 46.1 µM), usual class: activators; note: nearly all actives have a fitted effect of over 50% in size
KB-V1 cytotox – KB-V1 MDR subline cytotoxicity; hit rate 3.4% among 400,000; KB-V1 MDR cells viability, CellTiter-Glo, 72 h; Potency, µM (doses to about 46.1 µM), hits mostly cytotoxic; note: nearly all actives have a fitted effect of over 60% in size
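Following 72 h at 37 degrees C with compound, KB-V1 cell viability was read by CellTiter-Glo luminescence, medium being phenol-red-free DMEM plus 10% FBS; concentration-response parameters came from normalized, curve-fitted qHTS data.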
SW480 rerep – induces DNA re-replication in SW480 colon adenocarcinoma cells; SW480 DNA re-replication, Hoechst DNA content imaging, 48 h; Potency, µM (titrated, usually from 46.1 µM), actives largely listed as activators; hit rate 1.8% among 340,000; AID 624297; note: nearly all actives have a fitted effect of over 55% in size
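Readout is total intensity of Hoechst-stained nuclei, excited at 405 nm and collected at 500-530 nm. Compound treatment lasted 48 hr at 37 C in 5% CO2 before staining.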
ASM inhibitor – blocks human secretory acid sphingomyelinase; P17405; placental ASM, HMU-PC fluorogenic substrate, 60 min; Potency, µM (series often up to 57.5 µM), actives largely listed as inhibitors; hit rate 0.006% among 340,000
Target sequence (P17405 47-631 limits assumed): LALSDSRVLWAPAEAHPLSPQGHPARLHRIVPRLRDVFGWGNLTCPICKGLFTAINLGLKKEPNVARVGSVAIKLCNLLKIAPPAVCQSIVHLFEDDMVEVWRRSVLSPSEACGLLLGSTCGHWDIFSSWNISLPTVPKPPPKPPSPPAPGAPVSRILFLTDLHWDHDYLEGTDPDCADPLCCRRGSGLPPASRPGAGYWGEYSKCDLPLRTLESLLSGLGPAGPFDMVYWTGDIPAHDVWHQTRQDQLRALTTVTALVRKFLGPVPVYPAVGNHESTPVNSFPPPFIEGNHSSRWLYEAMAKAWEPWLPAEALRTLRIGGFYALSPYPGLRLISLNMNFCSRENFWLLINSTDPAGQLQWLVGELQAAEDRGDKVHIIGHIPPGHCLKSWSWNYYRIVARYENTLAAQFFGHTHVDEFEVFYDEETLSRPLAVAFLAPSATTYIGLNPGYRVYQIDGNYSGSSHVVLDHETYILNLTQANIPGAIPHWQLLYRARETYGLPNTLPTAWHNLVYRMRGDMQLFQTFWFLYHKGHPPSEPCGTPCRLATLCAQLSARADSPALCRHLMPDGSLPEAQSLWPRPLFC
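Human placenta-derived ASM preincubated with compound 10 min at room temperature, then reacted with 9 uM (final) fluorogenic HMU-PC substrate for 60 min at 37 C. Stop solution raises pH to 10; fluorescence read at Ex 386/Em 447 nm.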
KB-3-1 cytotox – KB-3-1 parental cell cytotoxicity. KB-3-1 viability, CellTiter-Glo ATP luminescence, 72 h. Potency, µM (titrated, usually from 46.1 µM), actives largely listed as cytotoxic. AID 1347075. hit rate 1.4% among 400,000; note: nearly all actives have a fitted effect of over 60% in size
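Viability of parental KB-3-1 cells, measured by CellTiter-Glo luminescence, followed a 72 h incubation at 37 °C with pinned compounds in phenol-red-free DMEM containing 10% FBS.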
Giardia killer – kills Giardia lamblia; Giardia lamblia trophozoite viability; activity change, % at 7.66 µM, hits read low; hit rate 0.15% among 340,000; in the data active = activity change below about -80%; inconclusive = between about -30% and that limit;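 note: parasites exposed to compound for two days anaerobically before the ATP read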
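ATP-content bioluminescence gauges trophozoite survival. Cells (100/well) receive compound and incubate anaerobically for 48 hrs at 37 deg C; detection reagent follows for 15-30 min at room temperature.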
Hits are given with their value; – = inactive; ? = inconclusive; · = no result shown. Unless noted, calls come from the whole dose curve; as a rule, active = well fitted curve in the direction sought with a large enough effect; inconclusive = small, poorly fitted or top-dose-only effect, or another doubt; inactive = no such curve, though single readings can be large; an effect the other way counts as inactive or inconclusive.

SMILES	MCF10A rerep	KB-V1 cytotox	SW480 rerep	ASM inhibitor	KB-3-1 cytotox	Giardia killer
CC1=CN2C(=N)/C(=C/c3ccc([N+](=O)[O-])o3)C(=O)N=C2S1	?	–	16µM	–	–	–
CN(C)/C=N/C1=C(C#N)C(c2cccs2)c2ccc3ccccc3c2O1 (centres undefined)	?	5.8µM	5.2µM	–	2.6µM	–
CC1(C)OC(=O)C2(Cc3cc([N+](=O)[O-])ccc3N3CCCCCC32)C(=O)O1 (centres undefined)	·	–	·	·	–	–
CCOc1ccc(-c2cc(C(=O)O)c3ccccc3n2)cc1	–	–	–	–	–	-82.6
O=C(CSc1nnc(-c2ccncc2)n1-c1ccccc1)N1CCN(c2ccc(Cl)cc2)CC1	?	16µM	–	–	–	–
Cc1ccc2nc(Cl)c3cc(C(=O)NCCCN(C)Cc4ccccc4)sc3c2c1	·	–	·	·	–	·
COc1ccc(CNCCC(c2ccccc2)c2ccc3c(c2)OCO3)cc1 (centres undefined)	18µM	?	?	–	?	–
CCOC(=O)C1CCN(c2nc(C)nc3c2oc2ccccc23)CC1	–	–	–	–	–	–
Cc1ccc(C(=O)CSC2=C(C#N)C(c3ccco3)C3=C(CC(C)(C)CC3=O)N2)cc1 (centres undefined)	?	–	?	–	?	–
COc1ccc(C2CCCN2CC(O)COc2ccccc2C(C)C)cc1 (centres undefined)	?	?	?	–	–	–
COCc1cc(CN2CCN(C)CC2)c(O)c2ncccc12	?	3.7µM	?	–	?	–
CC1(C)CC(=O)C(C=Nc2ccc(N)cc2)=C(O)C1	0.65µM	–	?	–	–	–
COc1ccc(S(=O)(=O)Nc2cc3c(C(C)=O)c(C)oc3c3ccccc23)cc1	?	2.06µM	5.17µM	–	2.06µM	–
Cc1nn(C)c(C(=O)N/N=C/c2cccnc2)c1Br	–	–	?	–	–	–
COc1cc(/C=C/C(=O)c2ccc3c(c2)OCCO3)cc(OC)c1OC	?	–	?	–	?	?
Oc1c(C(Nc2cccc(C(F)(F)F)c2)c2cccnc2)ccc2cccnc12 (centres undefined)	?	–	?	–	–	–
C=CCn1c(SCc2ccc(C(=O)Nc3nccs3)cc2)nnc1-c1ccc(C)c(Cl)c1	10.3µM	5.17µM	?	?	?	–
CCCn1c(CCC(=O)Nc2cc(OC)cc(OC)c2)nc2cccnc21	·	–	·	·	–	·
O=c1oc2ccccc2cc1-c1nc2ccccc2o1	–	–	–	–	–	–
COc1cc(C(=O)Nc2ccccc2N2CCOCC2)ccc1OCc1c(C)noc1C	–	4.6µM	–	–	–	–
CCC(=O)Nc1ccc(N2CCN(Cc3ccccc3)CC2)cc1	8.2µM	–	–	–	–	–
Cc1cc(S(=O)(=O)Nc2cc3c(cc2NCc2ccccc2)n(C)c(=O)n3C)ccc1F	·	21µM	·	·	–	·
Cc1cc(NC(=O)Nc2ccc(Cl)cc2)no1	–	–	–	–	–	–
COc1ccc(CC(=O)Nc2ccc(-c3nnc(-c4ccccc4)o3)cc2)cc1OC	–	?	–	–	–	–
COc1ccc(/C=C/c2cnccn2)cc1OC	·	–	·	·	?	·
SMILES	MCF10A rerep	KB-V1 cytotox	SW480 rerep	ASM inhibitor	KB-3-1 cytotox	Giardia killer
Cc1ccc(SCC2(O)CCN(C(=O)c3ccc(Cl)cc3)CC2)cc1	–	–	–	–	–	–
CCc1cc(C(c2ccncc2)N2CCN(C)CC2)c(NC(=O)c2ccccc2)s1 (centres undefined)	–	21µM	–	–	–	–
O=C(C1CCC(Cn2c(=S)[nH]c3ccccc3c2=O)CC1)N1CCN(c2ccccc2)CC1 (centres undefined)	?	–	–	–	–	–
CCCCCCSc1cc(-c2nc3cc(C)ccn3c2NC2CCCCC2)ccc1OC	?	–	–	–	?	–
NC(=O)c1ccsc1NC(=O)c1ccc(S(=O)(=O)N2CCCc3ccccc32)cc1	?	?	?	–	23µM	–
CN1C2CCC1/C(=C\c1ccccc1)C(=O)/C2=C\c1ccccc1	?	–	?	–	7.3µM	–
Cc1cccc(N2CCN(C(=O)c3ccc4c(c3)c(C)c(C)n4C)CC2)c1C	·	–	·	·	–	·
COc1ccc(CCNC(=O)C2CCN(C(=O)c3ccc(F)cc3)CC2)cc1	0.651µM	–	?	–	–	–
O=C(Nc1ccccc1O)c1cc(S(=O)(=O)N2CCOCC2)c(Cl)cc1Cl	?	2.9µM	?	–	–	–
COc1cccc(C(=O)Oc2ccccc2/C=C\C(=O)c2cc3ccccc3o2)c1	0.58µM	–	?	–	?	–
CC1CCC(NC(=O)c2ccc3c(c2)N(Cc2ccccc2F)C(=O)c2ccccc2S3(=O)=O)CC1 (centres undefined)	·	–	·	·	–	·
O=C(c1ccc(Cl)cc1)N1CCN(c2ccc(F)cc2)CC1	–	16µM	–	–	–	–
Cc1cccc(Nc2nc3c(S(=O)(=O)c4ccc(Br)cc4)nnn3c3ccsc23)c1C	·	–	·	·	–	·
COc1cc(NC(C(=O)Nc2cccc(C(C)=O)c2)c2ccccc2)cc(OC)c1OC (centres undefined)	–	4.6µM	–	–	?	–
c1ccc(CCc2nc3ccccc3[nH]2)cc1	–	–	–	–	–	–
Cc1ccc(C2(C)NC(=O)N(CC(=O)NNC(=O)c3ccccc3F)C2=O)cc1 (centres undefined)	–	–	–	–	–	–
COc1ccc(NC(=O)CSc2ccc(-c3ccco3)nn2)cc1OC	–	?	–	–	–	–
COCOc1ccc(/C=C2/Oc3cc(OCOC)cc(OCOC)c3C2=O)c(OCOC)c1	6.5µM	–	?	–	–	–
O=C(c1ccc(F)cc1)N1CCN(c2cc(N3CCCCC3)c(F)cc2[N+](=O)[O-])CC1	–	9.2µM	–	–	–	–
COc1ccc(C(O)P(=O)(OCC(C)C)OCC(C)C)c(OC)c1 (centres undefined)	–	16µM	–	–	–	–
C=Cc1ccc(Cn2c(C(=O)O)c(CNC3CCCCC3)c3ccc(C)cc32)cc1	·	?	·	·	–	·
CC1(C)CC(=O)C2=C(C1)NC(SCC(=O)Nc1ccccc1)=C(C#N)C2c1ccco1 (centres undefined)	16.4µM	–	?	–	–	–
Cn1c(=O)c2c(SCC(=O)NCc3ccco3)nc(-c3cccc(F)c3)nc2n(C)c1=O	·	?	·	·	–	·
COc1ccc2c(c1)C(=O)CC(c1ccc3c(c1)OCCO3)O2 (centres undefined)	–	–	–	–	–	–
Cc1cccc(OCCn2c(SCC(=O)O)nc3ccccc32)c1	·	–	·	·	–	·
Nc1ccc(C#Cc2c(-c3ccsc3)oc3ccc(N4CCOCC4)cc23)cc1	13µM	–	–	–	–	–
O=C(Nc1cccnc1Cl)c1cnn2c1NC(=C1CC1)C=C2C(F)F	·	–	·	·	–	·
CCc1ccc(OCCCCn2c(CCNC(=O)C3CCCCC3)nc3ccccc32)cc1	·	–	·	·	?	–
